“And” between values parts separate entries of the source, which are not always exact repeats. Equal values may be shown once. Records with an inconclusive call do not appear. Entries that show only a call come without a potency. The source made the active and inactive calls. Unless noted, calls follow the shape of the dose curve; as a rule, active = well fitted curve in the direction sought with a large enough effect; inconclusive = small, poorly fitted or top-dose-only effect, or another doubt; inactive = no such curve, though single readings can be large; an effect the other way counts as inactive or inconclusive.
Legend:
[1] = qHTS Assay for Identifying Gametocytocidal Compounds (AID 743244); also: potency is read from the fitted curve at half-maximal effect;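 as to max response: actives lower the fluorescent signal which means gametocytes are killed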; conditions: P. falciparum 3D7 stage III-V gametocytes, alamarBlue, 72 h; max response: stronger effect = lower value
Method in brief: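 Viability read-out was resazurin reduction (alamarBlue, 24 h) measured at Ex 525/Em 598 nm. Beforehand, late-stage (III-V) 3D7 P. falciparum gametocytes at 20,000 cells/well were incubated with compound 72 h at 37C under 5% CO2.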

[2] = qHTS assay for measurement of the activity of small molecule inhibitors on Zika virus induced Caspase-3 activity in human iPSC derived neural progenitor cells (hNPCs) (AID 1224857); also: nearly all actives have a fitted effect of over 65% in size
Method in brief: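 Percent inhibition of virus-induced caspase-3/7 luminescence (Caspase-Glo), scaled between uninfected cells and Zika-infected cells. hNPCs received compound 1 hr before ZIKV at 2 FFU/cell, with 6 hours infection at 37 C.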

[3] = qHTS assay for small molecule agonists of the antioxidant response element (ARE) signaling pathway measured by Nrf2-dependant transcriptional activity (AID 720636; active = well fitted curve in the direction sought with a large enough effect in the repeat runs; an effect the other way counts as inactive or inconclusive;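 also: HepG2 cells with an ARE-driven luciferase reporter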)
Method in brief: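 Attachment 6 hr at 37 C, then compound versus DMSO vehicle for 16 hr in ARE-luc HepG2 cells (1% dialyzed FBS); luminescence recorded 30 min after ONE-Glo addition at room temperature.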

[4] = qHTS assay for small molecule antagonists of the retinoid-related orphan receptor gamma (ROR-gamma) signaling pathway - cell viability counter screen (AID 720652; active = well fitted curve in the direction sought with a large enough effect in the repeat runs; an effect the other way counts as inactive or inconclusive;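 also: CHO reporter cells with doxycycline-induced ROR-gamma expression; compound exposure lasted 16 hr before ATP read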)
Method in brief: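 CHO RORE-LUC/TET-ROR line, 1,000 cells/well, 37 C 5% CO2 5 hr; cpd or DMSO + doxycycline induction, 16 hr. CellTiter-Glo, 30 min RT, luminescence = ATP content.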

[5] = qHTS assay for small molecule agonists of the antioxidant response element (ARE) signaling pathway measured by Nrf2-dependant transcriptional activity - cell viability counter screen (AID 720653; active = well fitted curve in the direction sought with a large enough effect in the repeat runs; an effect the other way counts as inactive or inconclusive); conditions: ARE-bla HepG2 viability, CellTiter-Glo ATP luminescence, 16 h; stronger effect = lower value
Method in brief: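 Cytotoxicity counter screen: intracellular ATP quantified by CellTiter-Glo luminescence in the same ARE-bla HepG2 plates, after 16 h compound exposure and a 2 h beta-lactamase substrate step.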

[6] = qHTS assay for cell viability of the p53RE-bla HCT-116 cell line (AID 743292); also: nearly all actives have a fitted effect of over 55% in size
Method in brief: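 Compound-exposed HCT-116 (p53RE-bla) cells, 4,000 per well, were kept 16 h at 37 C following a 5 h preincubation. Cell number was estimated from total ATP by CellTiter-Glo luminescence read after 30 min at room temperature.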

[7] = qHTS profiling for inhibitors of Plasmodium falciparum (3D7) proliferation (AID 743322);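 also: infected erythrocytes exposed to compound for 72 h before lysis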; conditions: P. falciparum 3D7 proliferation; at 28.7 µM (top of the series) unless noted
Method in brief: (§1)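 Parasite DNA was quantified by SYBR Green I fluorescence (ex 485, em 535 nm) after overnight lysis in saponin/Triton buffer at room temperature. Cultures at 0.3% parasitemia and 2.5% hematocrit were first exposed to compound for 72 h at 37 C; signals were normalised to artemisinin (0.29 uM) and vehicle wells.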

[8] = qHTS profiling for inhibitors of Plasmodium falciparum (DD2) proliferation (AID 743323; call rule not given here); conditions: lower = more inhibition; at 28.7 µM (top of the series) unless noted
Method in brief: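 P. falciparum Dd2-infected erythrocytes (0.3% parasitemia, 2.5% hematocrit) exposed 72 h at 37 C, 5% CO2. Lysis with SYBR Green, overnight at room temperature, fluorescence 485/535 nm; normalized to 0.29 uM artemisinin and DMSO.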

[9] = qHTS profiling for inhibitors of Plasmodium falciparum (HB3) proliferation (AID 743324); conditions: Plasmodium falciparum HB3 blood-stage proliferation; at 28.7 µM (top of the series) unless noted
Method in brief: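 SYBR Green fluorescence (485 ex/535 em) of lysed cultures, incubated overnight at room temperature in the dark, quantifies parasite DNA. Infected erythrocytes at 0.3% parasitemia and 2.5% hematocrit were exposed 72 h; values normalized to DMSO and 0.29 uM artemisinin controls.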

[10] = qHTS profiling of the MIPE4 collection as inhibitors of Plasmodium falciparum (3D7) proliferation (AID 743344; call rule not given here); conditions: P. falciparum 3D7 in erythrocytes, SYBR Green DNA fluorescence, 72 h; at 28.5 µM (top of the series) unless noted
Method in brief: as §1

[11] = qHTS profiling of the MIPE4 collection as inhibitors of Plasmodium falciparum (DD2) proliferation (AID 743345; call rule not given here); conditions: P. falciparum Dd2 in erythrocytes, SYBR Green DNA, 72 h; at 28.5 µM (top of the series) unless noted
Method in brief: as §1

[12] = qHTS profiling of the MIPE4 collection as inhibitors of Plasmodium falciparum (DD2) proliferation (Rep 2) (AID 743346; call rule not given here); conditions: P. falciparum Dd2 in erythrocytes, SYBR Green DNA, 72 h; at 28.5 µM (top of the series) unless noted
Method in brief: as §1

[13] = qHTS profiling of the MIPE4 collection as inhibitors of Plasmodium falciparum (HB3) proliferation (AID 743347; call rule not given here); conditions: P. falciparum HB3 in erythrocytes, SYBR Green DNA, 72 h; at 28.5 µM (top of the series) unless noted
Method in brief: as §1

[14] = qHTS for compounds that reverse cellular toxicity of Amyloid beta (A-beta) peptide in yeast: LOPAC Validation Assay (AID 720559)
Method in brief: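 Activity is expressed relative to DMSO and an equimolar ferric chloride/clioquinol mix. Compounds were pinned into medium with A-beta-expressing yeast, grown 48 hr at 30 C, then read by absorbance at 600 nm.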

[15] = qHTS for Activators of Parkin Expression: LOPAC Validation Assay (NLuc Reporter) (AID 720572)
Method in brief: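 Compound effects on Parkin promoter activity were measured as NanoLuc luminescence after 24 h at 37 C. The neuronal reporter line also carried FLuc, which was read first. LOPAC compounds were tested at 7 concentrations, with normalization to DMSO (0%) and positive control (100%).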

[16] = molecular target: T1, Hexokinase-4 (Homo sapiens) + Glucokinase regulatory protein (Homo sapiens) (UniProt P35557+Q14397); assay: qHTS assay for inhibitors of recombinant human GCK-GKRP interaction: Diaphorase-coupled assay (AID 743205)
T1 sequence (P35557 whole entry, looked up): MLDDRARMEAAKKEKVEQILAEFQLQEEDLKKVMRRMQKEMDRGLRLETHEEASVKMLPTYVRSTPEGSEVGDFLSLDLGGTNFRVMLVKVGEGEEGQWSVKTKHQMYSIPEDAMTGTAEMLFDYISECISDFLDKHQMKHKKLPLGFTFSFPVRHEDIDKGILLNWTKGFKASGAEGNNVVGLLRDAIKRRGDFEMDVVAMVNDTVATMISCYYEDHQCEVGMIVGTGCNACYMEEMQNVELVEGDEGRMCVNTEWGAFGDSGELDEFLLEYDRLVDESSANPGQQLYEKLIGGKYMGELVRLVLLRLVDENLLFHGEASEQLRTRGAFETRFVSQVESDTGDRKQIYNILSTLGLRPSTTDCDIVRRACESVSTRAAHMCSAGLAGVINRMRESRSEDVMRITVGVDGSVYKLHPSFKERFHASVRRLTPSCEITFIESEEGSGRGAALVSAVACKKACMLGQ
T1 sequence (Q14397 whole entry, looked up): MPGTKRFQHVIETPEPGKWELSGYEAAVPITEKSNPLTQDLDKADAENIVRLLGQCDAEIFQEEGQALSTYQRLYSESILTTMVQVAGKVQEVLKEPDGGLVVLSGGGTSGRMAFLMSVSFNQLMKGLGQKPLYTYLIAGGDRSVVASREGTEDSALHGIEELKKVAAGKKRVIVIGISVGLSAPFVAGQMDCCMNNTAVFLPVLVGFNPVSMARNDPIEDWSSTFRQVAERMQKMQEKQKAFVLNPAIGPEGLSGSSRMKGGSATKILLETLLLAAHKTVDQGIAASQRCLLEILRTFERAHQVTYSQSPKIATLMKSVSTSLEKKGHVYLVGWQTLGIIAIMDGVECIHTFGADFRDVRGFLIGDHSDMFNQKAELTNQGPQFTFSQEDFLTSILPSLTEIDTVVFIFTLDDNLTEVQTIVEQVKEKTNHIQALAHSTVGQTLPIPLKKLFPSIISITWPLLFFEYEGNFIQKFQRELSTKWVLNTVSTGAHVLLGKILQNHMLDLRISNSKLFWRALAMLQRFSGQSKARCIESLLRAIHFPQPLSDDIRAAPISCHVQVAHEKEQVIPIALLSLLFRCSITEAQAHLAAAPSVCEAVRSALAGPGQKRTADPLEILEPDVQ
Method in brief: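 Inhibitors of the GCK–GKRP complex relieve GKRP suppression of GCK, detected through a G6PDH–diaphorase cascade reducing resazurin. Human GST-GCK and FLAG-GKRP are used at 10 nM with 5 mM glucose and 0.4 mM ATP.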

[17] = molecular target: T1, Hexokinase-4 (Homo sapiens) + Glucokinase regulatory protein (Homo sapiens); assay: qHTS assay for inhibitors of recombinant human GCK-GKRP interaction: HTRF assay (AID 743207)
Method in brief: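 Steps: dispense GCK–GKRP complex (5 nM each, GST- and FLAG-tagged) with 2 uM S6P; pin in compounds; add XL665/Eu-cryptate-labelled antibodies; incubate 60 min at room temperature; read time-resolved FRET at 665 and 615 nm.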

[18] = qHTS assay for measurement of the activity of small molecule inhibitors on Zika virus induced Caspase-3 activity in human astrocytoma cells (AID 1224859)
Method in brief: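 Luminescent caspase-3/7 read-out (30 min reagent, room temperature) in human SNB-19 cells infected 6 h with ZIKV (2 FFU/cell) after 1 h compound pre-incubation; Data were normalised to uninfected and infected wells.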

CNCC[C@@H](Oc1ccccc1C)c1ccccc1
max response [1]: -11.3% (inactive) | outcome [2]: inactive

O=C(O)CCCCC(=O)O
Potency [3]: inactive | Potency [4]: inactive | max response [5]: 6.35% (inactive) | max response [1]: -5.63% (inactive) | outcome [6]: inactive | outcome [2]: inactive

COC(=O)CCc1ccc(OCC(O)CNC(C)C)cc1 (stereo unspecified)
max response [1]: 1.13% (inactive) | outcome [2]: inactive

COc1cccc(CCc2ccccc2OCC(CN(C)C)OC(=O)CCC(=O)O)c1 (stereo unspecified)
Potency [1]: 3.72 µM (active) | remaining parasite growth % (stronger effect = lower value) [7]: 1.08% | activity, percent of control [8]: 1.06% | remaining proliferation (% of control), lower = more inhibition [9]: 1.2% | parasite growth, % of DMSO control [10]: 7.32% | parasite growth remaining, % of DMSO control (lower = more inhibition) [11]: 11.9% | parasite growth, % of control (lower = inhibition) [12]: 21.2% | growth, % of control [13]: 5.27% | outcome [2]: inactive

CC1(C)CCC(NC(=O)[C@@H](N)CCC(=O)O)CC1
outcome [14]: inactive | outcome [15]: inactive | outcome [16]: inactive | outcome [17]: inactive | max response [1]: -7.5% (inactive) and 17.9% (inactive) | outcome [2]: inactive

Cc1ccc(Nc2c(F)cccc2Cl)c(CC(=O)O)c1
max response [1]: 0.561% (inactive) | outcome [2]: inactive

CC(=O)O[C@]1(C(C)=O)CC[C@H]2[C@@H]3C[C@H](C)C4=CC(=O)CC[C@]4(C)[C@H]3CC[C@@]21C
Potency [3]: inactive | Potency [4]: inactive | max response [5]: -14.4% (inactive) and -14.9% (inactive) | outcome [6]: inactive | outcome [2]: inactive

CCCn1c(=O)[nH]c(=O)c2[nH]cnc21
outcome [16]: inactive | outcome [17]: inactive | max response [1]: 20.2% (inactive) and 5.21% (inactive) | outcome [2]: inactive

CCN(CC)C(=O)N1CCN(C)CC1
max response [1]: 0.149% (inactive) | outcome [2]: inactive | outcome [18]: inactive

CC1=C(C(=O)OC(C)C)C(c2cccc([N+](=O)[O-])c2)C(C(=O)OC2CN(C(c3ccccc3)c3ccccc3)C2)=C(N)N1 (stereo unspecified)
max response [1]: 7.23% (inactive) | parasite growth, % of DMSO control [10]: 6.8% | parasite growth remaining, % of DMSO control (lower = more inhibition) [11]: 7.73% | parasite growth, % of control (lower = inhibition) [12]: 24.4% | growth, % of control [13]: 9.79% | outcome [2]: inactive | outcome [18]: inactive

Reference: PubChem BioAssay (NCATS)
